According to the supplement of paper PMC4723716:
± gives the uncertainty stated by the source. The full ranking holds about 9,900 compounds; the median of “viability index relative to DMSO control” is about 1, and the lowest 2% start at about 0.85. This is one part of a sample in which the lowest values are shown more often than they occur.

Tested on: Plasmodium falciparum NF54 stage V gametocytes
Test: viability index relative to DMSO control (fraction); higher = less gametocyte killing
Details: 2.5 µM, incubation time: 72 h
Method in brief: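 Compound at 2.5 µM was incubated for 72 hr at 37°C under low oxygen with P. falciparum NF54 stage V gametocytes (0.75% gametocytemia, 1.25% hematocrit, 10 µl, serum-free screening medium) in 1,536-well plates. Staining used 3 µl of 2.5 µM MitoTracker Red CMXRos plus 0.13% saponin for one to two hours, and red particles of 20–70 µm2 were counted in one imaged field per well. Each viability index is that count relative to the plate mean of solvent-only wells.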

[1] = library set: Broad Institute DOS
[2] = library set: Broad Institute Blood Stage

SMILES | viability index [1] | viability index [2]
Cc1ccc(S(=O)(=O)N(C)C[C@H]2Oc3cc(C#CC4CCCC4)ccc3S(=O)(=O)N([C@@H](C)CO)C[C@@H]2C)cc1 | 0.705 ± 0.12 | –
C[C@H](CO)N1C[C@H](C)[C@H](CN(C)Cc2ccccc2C(F)(F)F)OCc2ccccc2-c2ccccc2C1=O | 1 ± 0.015 | –
O=C(Nc1cccc(F)c1)N1CCCCN2[C@H](CO)[C@@H](c3ccc(C#Cc4cccnc4)cc3)[C@@H]2C1 | 1.07 ± 0.078 | –
C[C@@H]1CN([C@@H](C)CO)C(=O)c2cccc(NS(C)(=O)=O)c2O[C@H]1CN(C)Cc1ccc(-c2ccccc2)cc1 | 1.01 ± 0.029 | –
C[C@H](CO)N1C[C@H](C)[C@@H](CN(C)C(=O)Nc2ccccc2F)Oc2cc(Br)ccc2S1(=O)=O | 1.01 ± 0.02 | –
C[C@@H]1CN([C@H](C)CO)C(=O)c2cc(C#Cc3ccccc3)cnc2O[C@@H]1CN(C)C(=O)c1ccccc1 | 0.966 ± 0.057 | –
COc1ccccc1C#Cc1ccc([C@@H]2[C@@H](CO)N3CCCCN(CCC(F)(F)F)C[C@H]23)cc1 | – | 0.759 ± 0.06
CCCC(=O)N1C[C@@]2(C1)CN([C@@H](CO)c1[nH]c3cc(OC)ccc3c21)S(=O)(=O)c1ccc(C)cc1 | 0.9841 ± 0.0028 | –
COc1ccccc1NC(=O)N1C[C@@H]2N[C@H](C1)[C@H]2c1ccc(/C=C/c2ccccc2)cc1 | 0.976 ± 0.048 | –
O=C([C@@H]1[C@@H](CO)[C@@H]2Cn3c(ccc(C4=CCCC4)c3=O)[C@H]1N2C(=O)c1cccnc1)N1CCOCC1 | 1.08 ± 0.038 | –
O=C(c1cccnc1)N1CC(=O)N2[C@H](CO)[C@H](c3ccc(-c4ccccc4F)cc3)[C@H]2C1 | 1.04 ± 0.041 | –
C/C=C/c1ccc([C@@H]2[C@@H](CO)N3C(=O)CN(S(=O)(=O)c4ccccc4)C[C@H]23)cc1 | 1.11 ± 0.026 | –
COc1ccc2c3c([nH]c2c1)[C@@H](CO)N(C[C@]31CCN(CC1)C(=O)Nc1ccccc1)S(C)(=O)=O | 0.99 ± 0.15 | –
CC(C)CC#Cc1ccc([C@@H]2[C@H]3CN(C(=O)Nc4ccccc4)CCCCN3[C@H]2CO)cc1 | 0.542 ± 0.086 | –
O=C(Nc1ccccc1F)N1CCCCN2[C@@H](CO)[C@@H](c3ccc(/C=C/c4ccccc4)cc3)[C@@H]2C1 | 0.8892 ± 0.0057 | –
C[C@H]1CN([C@@H](C)CO)C(=O)Cc2cc(N(C)C)ccc2O[C@@H]1CN(C)C(=O)NC1CCCCC1 | 0.883 ± 0.058 | –
CCCC(=O)N1CC[C@@]2(CC1)CN([C@@H](CO)c1[nH]c3cc(OC)ccc3c21)S(=O)(=O)c1ccc(C)cc1 | – | 0.655 ± 0.046
CN1[C@@H]2Cn3c(ccc(-c4ccncc4)c3=O)[C@H]1[C@@H](C(=O)N1CCC(Cc3ccccc3)CC1)[C@@H]2CO | 1.11 ± 0.041 | –
Cc1ccc(S(=O)(=O)N(C)C[C@@H]2Oc3c(NS(C)(=O)=O)cccc3C(=O)N([C@H](C)CO)C[C@@H]2C)cc1 | 0.939 ± 0.13 | –
N#Cc1ccc(-c2ccc([C@@H]3[C@@H]4CN(C(=O)c5cccnc5)C[C@H]3N4)cc2)cc1 | 0.81 ± 0.2 | –
COc1ccc2c3c([C@@H](CO)N(C[C@]33CN(C3)C(=O)CC3CC3)C(=O)C3CCCC3)n(C)c2c1 | 0.932 ± 0.021 | –
COc1ccccc1C#Cc1ccc([C@H]2[C@@H](C#N)N(C(=O)C3CCCCC3)[C@H]2CO)cc1 | – | 0.345 ± 0.087
Cc1cccc(S(=O)(=O)N2CC[C@@H]3[C@H]2c2cc(-c4ccccc4F)ccc2N[C@@H]3CO)c1 | 0.926 ± 0.08 | –

SMILES | viability index [1] | viability index [2]
CC(C)NC(=O)N1Cc2cc(C(=O)NC3CCC3)nc(-c3cccc(-c4cncnc4)c3)c2[C@@H]1CCO | 1.01 ± 0.018 | –
CN(C)C(=O)c1cccc(-c2ccc3c(c2)[C@@H]2[C@@H](CCN2C(=O)Cc2ccccc2)[C@H](CO)N3)c1 | 0.991 ± 0.022 | –
O=C(CN1CCOCC1)N1[C@H](CO)[C@H]2c3ccccc3NC[C@H]21 | 1 ± 0.088 | –
C[C@@H]1CN([C@H](C)CO)C(=O)c2ccccc2-c2ccccc2CO[C@@H]1CN(C)Cc1ccc(Oc2ccccc2)cc1 | 1.028 ± 0.0055 | –
CC(C)NC(=O)Nc1cccc2c1O[C@H](CN(C)C(=O)Nc1ccccc1)[C@H](C)CN([C@@H](C)CO)C2=O | 0.692 ± 0.19 | –
CC(C)C(=O)Nc1ccc2c(c1)C(=O)N(C)[C@H]1CC[C@@H](CC(=O)NCCc3ccccc3)O[C@@H]1CO2 | 1.03 ± 0.06 | –
C[C@@H]1CN([C@@H](C)CO)C(=O)c2cccc(NC(=O)NC3CCCCC3)c2O[C@@H]1CN(C)Cc1ccc(C(F)(F)F)cc1 | 0.813 ± 0.08 | –
C/C=C/c1ccc2c(c1)O[C@H](CN(C)C(=O)Nc1ccc(OC)cc1)[C@H](C)CN([C@H](C)CO)S2(=O)=O | 1.056 ± 0.0059 | –
CCC(=O)Nc1ccc2c(c1)C(=O)N(C)C[C@@H](OC)[C@@H](C)CN(Cc1nccs1)[C@H](C)CO2 | 1.16 ± 0.082 | –
O=C(C1CCOCC1)N1CC(=O)N2[C@H](C1)[C@@H](c1ccc(C#CCc3ccccc3)cc1)[C@@H]2CO | 1.06 ± 0.041 | –
O=C(C1CCC1)N1CC(=O)N2[C@H](C1)[C@H](c1ccc(Br)cc1)[C@@H]2CO | 1.02 ± 0.0049 | –
C/C=C/c1ccc([C@H]2[C@@H](CNC(=O)CC3CC3)N(C(=O)CC)[C@H]2CO)cc1 | 1.05 ± 0.054 | –
O=C(Cc1ccccc1)N1CC(=O)N2[C@H](CO)[C@H](c3ccc(C#CCc4ccccc4)cc3)[C@H]2C1 | – | 0.699 ± 0.1
Cc1noc(C)c1S(=O)(=O)N(C)C[C@H]1OCc2cn(nn2)CCCC(=O)N([C@H](C)CO)C[C@@H]1C | 0.952 ± 0.014 | –
O=C(C[C@@H]1CC[C@@H]2[C@H](COC[C@H](O)CN2Cc2ccc(C(F)(F)F)cc2)O1)N1CCc2ccccc2C1 | 1.078 ± 0.0039 | –
N#C[C@H]1[C@@H](c2ccccc2-c2cccc(F)c2)[C@H](CO)N1S(=O)(=O)c1cccc(F)c1 | 1.17 ± 0.1 | –
Cc1ccc(S(=O)(=O)Nc2ccc3c(c2)C(=O)N([C@@H](C)CO)C[C@@H](C)[C@@H](CN(C)S(=O)(=O)c2cccs2)OCCCC[C@@H](C)O3)cc1 | 1.13 ± 0.23 | –
CC(C)C#Cc1ccc([C@@H]2[C@@H](CO)N3C(=O)CN(C(=O)Cc4ccccc4)C[C@@H]23)cc1 | 1.07 ± 0.047 | –
COc1ccc2c3c([nH]c2c1)[C@@H](CO)N(C[C@]31CCN(Cc2ccccc2Cl)CC1)S(=O)(=O)c1cn(C)cn1 | 0.955 ± 0.018 | –
COc1ccc2c3c([C@@H](CO)N(Cc4nccs4)C[C@]33CCN(CC4CCCC4)CC3)n(C)c2c1 | 0.848 ± 0.029 | –
COc1ccc(S(=O)(=O)N(C)C[C@H]2OCCCC[C@H](C)Oc3ccc(NC(=O)Cc4ccccc4)cc3C(=O)N([C@H](C)CO)C[C@@H]2C)cc1 | 0.994 ± 0.022 | –
C[C@H](CO)N1C[C@H](C)[C@H](CN(C)S(=O)(=O)c2ccc(C#N)cc2)OCc2ccccc2-c2c(n(C)c3ccccc23)C1=O | – | 1.01 ± 0.03
CC(C)C#Cc1ccc([C@H]2[C@H]3CN(C(=O)Cc4ccccc4)CC(=O)N3[C@H]2CO)cc1 | 1.045 ± 0.0096 | –

SMILES | viability index [1] | viability index [2]
O=C(C[C@H]1CC[C@@H](NC(=O)C2CC2)[C@H](CO)O1)Nc1ccccc1 | 0.839 ± 0.19 | –
O=C(Nc1ccccc1)N1C[C@@H]2N[C@H](C1)[C@H]2c1ccc(-c2ccccc2F)cc1 | 1.1 ± 0.05 | –
CN(C)C(=O)c1cccc(-c2ccc3c(c2)[C@H]2[C@H](CCN2Cc2nccs2)[C@@H](CO)N3)c1 | 1.18 ± 0.023 | –
O=C(C1CCC1)N1C[C@@H]2N[C@H](C1)[C@@H]2c1ccc(/C=C/c2ccccc2)cc1 | 0.799 ± 0.019 | –
CN(C)C(=O)c1cccc(-c2ccc3c(c2)[C@@H]2[C@@H](CCN2C(=O)c2cnccn2)[C@H](CO)N3)c1 | 1.17 ± 0.072 | –
CN(C[C@H]1N[C@@H](CO)[C@H]1c1ccc(-c2ccc(F)cc2)cc1)C(=O)C1CCC1 | 0.971 ± 0.025 | –
Cc1noc(C)c1S(=O)(=O)N(C)C[C@H]1OCCCC[C@H](C)Oc2ccc(NS(=O)(=O)c3cn(C)cn3)cc2C(=O)N([C@H](C)CO)C[C@@H]1C | 1.08 ± 0.019 | –
O=C(C1CCOCC1)N1CC(=O)N2[C@@H](CO)[C@H](c3ccc(C#CCc4ccccc4)cc3)[C@@H]2C1 | 1.084 ± 0.0042 | –
O=C(CC1CC1)N1CC[C@@H]2[C@H]1c1cc(-c3ccc(F)cc3)ccc1N[C@@H]2CO | 1.046 ± 0.009 | –
COc1ccc(NC(=O)N(C)C[C@H]2Oc3c(NC(=O)CCCCCC(=O)Nc4ccccc4N)cccc3C(=O)N([C@@H](C)CO)C[C@H]2C)cc1 | 0.645 ± 0.046 | –
O=S(=O)(c1ccccc1)N1CCCCN2[C@H](CO)[C@@H](c3ccc(C#CC4CCCC4)cc3)[C@H]2C1 | 1.03 ± 0.056 | –
CC(C)C#Cc1ccc([C@@H]2[C@H](CO)N3C(=O)CN(C(=O)Cc4ccccc4)C[C@@H]23)cc1 | 1.1 ± 0.016 | –
O=C(C[C@H]1CC[C@H]2NC[C@@H](O)COC[C@@H]2O1)Nc1ccc(-c2ccccc2)cc1 | 0.997 ± 0.036 | –
O=C(NC[C@@H]1[C@@H](c2ccccc2)[C@H](CO)N1Cc1ccccn1)C1CCCC1 | 1.05 ± 0.068 | –
COc1ccc(CN(C)C[C@@H]2Oc3ccc(NC(=O)Nc4ccc5c(c4)OCO5)cc3CC(=O)N([C@H](C)CO)C[C@@H]2C)cc1 | 0.983 ± 0.077 | –
O=C(C[C@@H]1CC[C@@H]2[C@H](COC[C@H](O)CN2C(=O)c2cc(Cl)cc(Cl)c2)O1)N1CCc2ccccc2C1 | 1.032 ± 0.0059 | –
C[C@H](CO)N1C[C@H](C)[C@H](CN(C)Cc2cccc(C(F)(F)F)c2)OCc2ccccc2-c2c(n(C)c3ccccc23)C1=O | 0.972 ± 0.029 | –
O=C(C[C@H]1CC[C@H]2[C@@H](COC[C@@H](O)CN2S(=O)(=O)c2ccc(F)cc2)O1)NCCN1CCCCC1 | 1.01 ± 0.12 | –
N#Cc1ccc(-c2ccc([C@H]3[C@@H]4CN(C(=O)c5cccnc5)C[C@H]3N4)cc2)cc1 | 1.15 ± 0.046 | –
NCC[C@@H]1CC[C@H](NS(=O)(=O)c2ccc(Cl)cc2)[C@H](CO)O1 | 1.08 ± 0.093 | –
CN(C)C(=O)c1cccc(-c2ccc([C@H]3[C@@H]4CN(Cc5ccccc5F)C[C@H]3N4)cc2)c1 | 1.05 ± 0.084 | –
CN1CCN(C(=O)C[C@H]2CC[C@@H]3[C@H](COC[C@H](O)CN3C(=O)c3ccccc3F)O2)CC1 | 0.986 ± 0.019 | –
